Eight molecules from PubChem BioAssay (Tox21) can be followed below.

A number with no mark means an inactive call. Inconclusive results are not listed. Calls of active or inactive are those of the source. Unless noted, calls come from the whole dose curve.

The nature of assay [1]: Nuclear factor erythroid 2-related factor 2/antioxidant responsive element (Nrf2/ARE) small molecule agonists: luciferase reporter gene qHTS assay in human keratinocytes (AID 1919969; note: nearly all actives have a fitted effect of over 35% in size). (In general: A reporter such as luciferase makes a cellular process visible.)
Assay [2] has as its target Gonadotropin-releasing hormone receptor (Homo sapiens) (UniProt P30968). Nature of the assay: Human gonadotropin-releasing hormone receptor (GnRHR) small molecule agonists, calcium flux assay in GnRHR-HEK293 cells (AID 1920063). Note: nearly all actives have a fitted effect of over 35% in size. Put shortly: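 We seeded human GnRHR-expressing HEK293 cells for 18 hours, loaded them with calcium dye for an hour at 37 C, added test compounds, and recorded fluorescence intensity kinetically for three minutes.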
Background: Calcium assays in cells follow changes in intracellular calcium, usually with a dye or a luminescent sensor.

The target of assay [3] is KiSS-1 receptor (Homo sapiens) (UniProt Q969F8). Nature of the assay: Human kisspeptin (KISS1R) small molecule agonists, calcium flux assay in KISS1R-HEK293 cells (AID 1920064; active = well fitted activation curve with a large enough effect in the repeat runs). Put shortly: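 Kinetic calcium assay, 1 s sampling over 3 min at Ex/Em 480/540, in HEK293 cells engineered with human KISS1R; compounds delivered in DMSO after 1 h dye loading.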
Sequence of KiSS-1 receptor (Homo sapiens) (Q969F8 whole entry, looked up): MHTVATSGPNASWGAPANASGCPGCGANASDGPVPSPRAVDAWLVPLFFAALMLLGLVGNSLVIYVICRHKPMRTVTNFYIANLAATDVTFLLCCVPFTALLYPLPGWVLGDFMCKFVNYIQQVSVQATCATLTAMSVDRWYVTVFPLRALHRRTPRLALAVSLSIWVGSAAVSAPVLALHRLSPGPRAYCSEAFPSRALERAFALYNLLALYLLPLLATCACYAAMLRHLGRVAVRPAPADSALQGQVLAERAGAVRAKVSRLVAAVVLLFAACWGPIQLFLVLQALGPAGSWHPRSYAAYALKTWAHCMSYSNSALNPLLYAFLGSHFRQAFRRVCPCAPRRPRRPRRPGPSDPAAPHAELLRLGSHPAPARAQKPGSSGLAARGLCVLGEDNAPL
Assay [4] can be described thus: G protein-coupled receptor (GPCR) small molecule agonists, calcium flux assay: HEK293 wild type cell line counter screen (AID 1920065). In short, it runs like this:
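Calcium-sensitive dye, loaded 1 h at 37 C into cells cultured 18 h, reports compound-evoked calcium release as fluorescence (Ex/Em 480/540), measured over 3 min. Agonist mode; 15-point titrations, triplicate.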

Assay [5] is described as follows: p53 small molecule agonists, cell-based qHTS assay with human liver microsomes (AID 1963577). In short, it runs like this: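 Compounds act here after metabolic activation: human liver microsomes and NADPH, both at 0.5 mg/mL final, were co-added to p53RE-bla cells. Incubation ran 16 h at 37 C, followed by LiveBLAzer detection.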
(Quantitative high-throughput screening tests each substance at several concentrations.)

The nature of assay [6]: p53 small molecule agonists, cell-based qHTS assay with rat liver microsomes (AID 1963578). Put shortly:
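Read-out is beta-lactamase reporter fluorescence (LiveBLAzer, 2 h, room temperature, dark) in p53RE-bla cells treated 16 h at 37 C with compound, rat liver microsomes and NADPH, both 0.5 mg/mL final.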

The nature of assay [7]: p53 small molecule agonists, cell-based qHTS assay with rat liver microsomes: qHTS cell viability counter screen (AID 1963580). Note: nearly all actives have a fitted effect of over 45% in size. In short, it runs like this: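 p53RE-bla HCT-116 cells (4,000/well) rested 5 h at 37 C, then given Tox21 compounds in DMSO with rat liver microsomes (0.5 mg/mL final) plus NADPH (0.5 mg/mL final) for 16 h at 37 C. Viability read by CellTiter-Glo luminescence after 30 min at room temperature.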

Assay [8] can be described thus: p53 small molecule agonists, cell-based qHTS assay: qHTS cell viability counter screen (AID 1963581). Note: nearly all actives have a fitted effect of over 45% in size. Note: potency is the fitted concentration of half-maximal effect. Put shortly:
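Following 5 h attachment, HCT-116 p53RE-bla cells took up compound for 16 h at 37 C; the reporter was read with B/G FRET substrate (2 h RT), and viability then via CellTiter-Glo ATP luminescence.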

Assay [9] is described as follows: p53 small molecule agonists, cell-based qHTS assay (AID 1963582; active = well fitted activation curve with a large enough effect in the signal ratio in the repeat runs, not every such curve was filed as active; the % refers to the signal ratio). In short, it runs like this:
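In this cell-based concentration-response screen, a p53 response element drives beta-lactamase; cells received DMSO-borne compounds after 5 h culture and were incubated a further 16 h before FRET substrate development.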

In assay [10] the target is 5-hydroxytryptamine receptor 2A (Homo sapiens) (UniProt P28223). The assay is described as follows: 5-hydroxytryptamine receptor 2A (HTR2A) small molecule antagonists, cell-based qHTS assay (AID 1963586). Note: nearly all actives have a fitted effect of over 45% in size. Put shortly:
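Antagonist-mode intracellular calcium assay: DOI (4 nM) added after 5 min compound pre-incubation at room temperature to dye-loaded HTR2A-CHO cells. Fluorescence followed for 3 min, sampled every second.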

The target is the same in assay [11]. Nature of the assay: 5-hydroxytryptamine receptor 2A (HTR2A) small molecule agonists, cell-based qHTS assay (AID 1963587). Note: nearly all actives have a fitted effect of over 30% in size. In short, it runs like this: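 HTR2A-CHO cells, plated 18 h at 37 C/5% CO2, dye-loaded 1 h at 37 C; compounds in DMSO added by pin tool (agonist mode). Intracellular calcium flux read as kinetic fluorescence on FDSS over 2 min at 1 s intervals.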

Assay [12] deals with Muscarinic acetylcholine receptor M1 (Homo sapiens) (UniProt P11229). Nature of the assay: Cholinergic receptor muscarinic 1 (CHRM1) small molecule antagonists, cell-based qHTS assay (AID 1963588). Note: nearly all actives have a fitted effect of over 40% in size. In short, it runs like this:
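CHRM1-CHO calcium-flux assay, antagonist mode. Cells were seeded 18 h, dye-loaded 1 h at 37 C and given compound for 5 min at RT, then acetylcholine was added at 50nM. FDSS fluorescence was read 3 min; 15 concentrations, three runs.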

Assay [13] has the same target. Nature of the assay: Cholinergic receptor muscarinic 1 (CHRM1) small molecule agonists, cell-based qHTS assay (AID 1963589). Note: nearly all actives have a fitted effect of over 35% in size. In short, it runs like this: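 Measures agonist-induced intracellular calcium rise. Stable human CHRM1 CHO line, 1 h dye load at 37 C, compounds from DMSO, kinetic fluorescence read.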
Assay [14] is described as follows: cAMP Responsive Elements (CRE) small molecule antagonists, cell-based qHTS assay (AID 1963591; active = well fitted inhibition curve with a large enough effect in the signal ratio in the repeat runs, not every such curve was filed as active; the % refers to the signal ratio). In short, it runs like this:
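HEK293T cells carrying a CRE-driven beta-lactamase reporter receive compound and NKH477 (0.25 uM final) for 3 h. Fluorescence from LiveBLAzer B/G FRET substrate is read after 2 h at room temperature.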

In assay [15] the target is Beta-2 adrenergic receptor (Homo sapiens) (UniProt P07550). Nature of the assay: Adrenergic beta2 receptor (ADRB2) small molecule antagonists, cell-based qHTS assay (AID 1963592). Note: series mostly up to about 92 µM; nearly all actives have a fitted effect of over 50% in size. In short, it runs like this:
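Cells (CHO, stable ADRB2 overexpression) incubated 18-20hr at 37C; compounds added from DMSO; agonist mix (1nM isoproterenol, 100uM IBMX, 25uM Ro-20-1724) added; 0.5hr RT; d2-cAMP and anti-cAMP-cryptate added; 1hr RT; 665/615 nm read.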

The target of assay [16] is D(2) dopamine receptor (Homo sapiens) (UniProt P14416). The assay is described as follows: Dopamine D2 receptor (DRD2) small molecule agonists, cell-based qHTS assay (AID 1963594). Note: nearly all actives have a fitted effect of over 35% in size. Put shortly: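 HEK293 cells stably expressing DRD2 were cultured 24 h at 37 C, then given Ro20-1724 (0.1 mM final) and compounds for 10 min at room temperature. NKH477 (200nM) was then added for 30 min. cAMP was read by HTRF.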
Sequence of D(2) dopamine receptor (Homo sapiens) (P14416 whole entry, looked up): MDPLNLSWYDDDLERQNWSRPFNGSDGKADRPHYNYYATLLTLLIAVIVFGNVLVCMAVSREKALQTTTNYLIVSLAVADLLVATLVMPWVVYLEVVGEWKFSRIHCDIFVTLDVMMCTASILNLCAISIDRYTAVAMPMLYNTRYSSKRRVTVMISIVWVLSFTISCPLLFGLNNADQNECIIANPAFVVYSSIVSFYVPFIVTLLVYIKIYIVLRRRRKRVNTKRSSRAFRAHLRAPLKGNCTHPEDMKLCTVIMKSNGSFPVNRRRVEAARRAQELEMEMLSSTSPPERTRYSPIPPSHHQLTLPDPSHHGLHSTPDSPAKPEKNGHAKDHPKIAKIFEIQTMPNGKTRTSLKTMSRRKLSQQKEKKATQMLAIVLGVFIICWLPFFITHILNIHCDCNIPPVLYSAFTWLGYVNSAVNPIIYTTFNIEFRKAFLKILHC

Assay [17] in a line: p53 small molecule agonists, cell-based qHTS assay with human liver microsomes: qHTS cell viability counter screen (AID 1963579). Note: nearly all actives have a fitted effect of over 45% in size. Note: potency is the fitted concentration of half-maximal effect. In short, it runs like this:
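Cells carrying the p53 response-element beta-lactamase reporter are treated for 16 h at 37 C with test compounds in the presence of human liver microsomes and NADPH (both 0.5 mg/mL final); ATP-based CellTiter-Glo luminescence then reports viability.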

The nature of assay [18]: cAMP Responsive Elements (CRE) small molecule agonists, cell-based qHTS assay (AID 1963590). Put shortly: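 A CRE-responsive beta-lactamase reporter in HEK 293T cells was used. Treatment ran 3 h at 37 C; detection used LiveBLAzer B/G FRET substrate for 2 h at room temperature.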
In assay [19] the target is D(2) dopamine receptor (Homo sapiens) (UniProt P14416). The assay is described as follows: Dopamine D2 receptor (DRD2) small molecule antagonists, cell-based qHTS assay (AID 1963595; active = well fitted inhibition curve with a large enough effect in the signal ratio in the repeat runs, with a control signal flat; the % refers to the signal ratio). In short, it runs like this: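 In this cell-based antagonist screen, compounds act for 10 min at room temperature before a 30 min challenge with 12 nM quinpirole and 200 nM NKH477. cAMP is quantified by HTRF competition in DRD2-HEK293 cells containing 0.1 mM Ro20-1724.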

The target in assay [20] is Beta-2 adrenergic receptor (Homo sapiens) (UniProt P07550). The assay is described as follows: Adrenergic beta2 receptor (ADRB2) small molecule agonists, cell-based qHTS assay (AID 1963593).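 Note: CHO cells stably overexpressing human ADRB2.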 In short, it runs like this: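 CHO cells stably over-expressing ADRB2 were plated overnight at 37C, then dosed with compounds plus a stimulation mix containing 100uM IBMX and 25uM Ro-20-1724 for 0.5hr at room temperature. cAMP was measured by HTRF competition, 1hr.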
Sequence of Beta-2 adrenergic receptor (Homo sapiens) (P07550 whole entry, looked up): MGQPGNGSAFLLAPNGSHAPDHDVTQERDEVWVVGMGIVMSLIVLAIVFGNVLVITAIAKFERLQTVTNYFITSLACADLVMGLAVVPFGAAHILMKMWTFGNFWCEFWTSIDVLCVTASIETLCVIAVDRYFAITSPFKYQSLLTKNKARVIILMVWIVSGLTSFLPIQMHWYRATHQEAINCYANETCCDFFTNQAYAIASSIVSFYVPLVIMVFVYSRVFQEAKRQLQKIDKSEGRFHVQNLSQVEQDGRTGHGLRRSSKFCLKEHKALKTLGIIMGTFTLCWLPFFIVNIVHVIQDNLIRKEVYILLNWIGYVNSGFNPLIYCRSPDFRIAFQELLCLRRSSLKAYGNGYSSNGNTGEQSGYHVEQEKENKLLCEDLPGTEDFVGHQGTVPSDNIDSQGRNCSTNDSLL

Sequence of 5-hydroxytryptamine receptor 2A (Homo sapiens) (P28223 whole entry, looked up): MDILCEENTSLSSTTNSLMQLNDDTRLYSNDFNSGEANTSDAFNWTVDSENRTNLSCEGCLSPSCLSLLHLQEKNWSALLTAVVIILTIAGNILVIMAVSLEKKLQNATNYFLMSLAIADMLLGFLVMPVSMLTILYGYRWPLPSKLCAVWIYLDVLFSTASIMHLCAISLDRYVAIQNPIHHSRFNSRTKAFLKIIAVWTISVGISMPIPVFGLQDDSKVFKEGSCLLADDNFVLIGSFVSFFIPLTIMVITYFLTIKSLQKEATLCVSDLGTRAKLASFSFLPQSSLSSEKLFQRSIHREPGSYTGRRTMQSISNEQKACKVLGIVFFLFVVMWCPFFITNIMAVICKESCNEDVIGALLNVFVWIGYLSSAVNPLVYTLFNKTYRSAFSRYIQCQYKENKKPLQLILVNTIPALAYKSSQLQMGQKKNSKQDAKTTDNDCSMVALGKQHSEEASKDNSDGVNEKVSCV
Sequence of Muscarinic acetylcholine receptor M1 (Homo sapiens) (P11229 whole entry, looked up): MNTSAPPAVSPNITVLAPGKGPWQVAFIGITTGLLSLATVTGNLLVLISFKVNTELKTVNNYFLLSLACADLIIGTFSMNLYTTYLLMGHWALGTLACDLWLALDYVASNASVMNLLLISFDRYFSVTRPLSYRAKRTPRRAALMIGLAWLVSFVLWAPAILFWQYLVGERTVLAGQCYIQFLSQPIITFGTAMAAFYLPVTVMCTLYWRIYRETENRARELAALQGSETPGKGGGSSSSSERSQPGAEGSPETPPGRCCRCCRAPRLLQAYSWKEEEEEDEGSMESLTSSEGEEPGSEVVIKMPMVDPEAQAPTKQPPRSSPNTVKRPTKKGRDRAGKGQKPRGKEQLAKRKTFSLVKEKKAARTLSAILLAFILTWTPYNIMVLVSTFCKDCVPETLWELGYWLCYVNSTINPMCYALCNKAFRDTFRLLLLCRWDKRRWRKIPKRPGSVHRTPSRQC
Sequence of Gonadotropin-releasing hormone receptor (Homo sapiens) (P30968 whole entry, looked up): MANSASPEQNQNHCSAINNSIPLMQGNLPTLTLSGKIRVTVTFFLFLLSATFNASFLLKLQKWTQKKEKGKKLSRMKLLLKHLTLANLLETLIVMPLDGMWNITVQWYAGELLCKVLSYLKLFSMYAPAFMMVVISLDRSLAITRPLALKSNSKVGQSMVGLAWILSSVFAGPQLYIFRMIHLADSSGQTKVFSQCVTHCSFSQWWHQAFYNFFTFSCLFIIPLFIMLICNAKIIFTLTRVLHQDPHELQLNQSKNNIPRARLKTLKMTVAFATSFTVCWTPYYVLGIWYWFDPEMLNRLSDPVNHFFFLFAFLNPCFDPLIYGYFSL

In the case of `CC(C)(C)N(CCO)CCO`, the Potency result in [1], in [2], in assay [5], in assay [6], in [7] and in assay [8] was “inactive” each time. The Potency result in assay [9], in assay [10], in assay [11], in [12], in assay [13] and in assay [14] was “inactive” in each case. The Potency entry in assay [15] and in assay [16] was “inactive” in each case. Moreover, the result in [3] and in assay [4] was inactive.
Turning to `CC(=O)OCC(=O)[C@@]1(O)CC[C@H]2[C@@H]3CCC4=CC(=O)C=C[C@]4(C)[C@@]3(F)[C@@H](O)C[C@@]21C`, the Potency entry in assay [1], in assay [2], in assay [5], in [6], in assay [17] and in assay [7] was “inactive” in each case. Further, the Potency result in [8], in assay [10], in assay [11], in assay [12], in [13] and in [18] was “inactive” each time. The Potency result in [14], in assay [15], in [16] and in [19] was “inactive” throughout. The result in assay [3] and in assay [4] was inactive.
As to `COc1cc(O)cc(O)c1`, the Potency entry in [1], in assay [2], in [5], in [6], in [7] and in assay [8] was “inactive” each time. Further, the Potency entry in assay [9], in assay [10], in assay [11], in assay [12], in assay [13] and in [18] was “inactive” in each case. Moreover, the Potency result in [15], in [20], in assay [16] and in [19] was “inactive” in each case. For the same molecule, the outcome in assay [3] and in [4] was inactive.
Turning to `S=C1NC=NC2N=CNC12` (configuration not stated), the Potency entry in [1], in [2], in [5], in [6], in [17] and in assay [7] was “inactive” throughout. The Potency result in [10], in [11], in assay [12], in assay [13], in assay [18] and in [15] was “inactive” throughout. Further, the Potency entry in assay [16] and in assay [19] was “inactive” each time. Besides, the result in assay [3] and in assay [4] was inactive.
Consider `O=C(O)c1cccc(-c2noc(-c3ccccc3F)n2)c1`, for which the Potency entry in assay [1], in assay [2], in assay [5], in [6], in [9] and in assay [11] was “inactive” throughout. Also, the Potency entry in assay [12], in [13], in assay [15], in [16] and in assay [19] was “inactive” in each case. In addition, the outcome in assay [3] and in assay [4] was inactive. Moreover, the Potency in assay [17] and in assay [8] was 15.8 µM (active) in each case.
As for `CC(=O)OCC(C)C`, the Potency result in assay [1], in assay [2], in assay [5], in [6], in assay [17] and in assay [7] was “inactive” in each case. The Potency entry in assay [9], in [10], in assay [13], in assay [18], in assay [14] and in assay [15] was “inactive” each time. Besides, the Potency result in assay [20], in [16] and in assay [19] was “inactive” in each case. For the same molecule, the result in [3] and in assay [4] was inactive.
Regarding `COc1cc(C)ccc1C(C)C`, the Potency result in assay [1], in [2], in assay [5], in [6], in [17] and in assay [8] was “inactive” throughout. Also, the Potency entry in assay [9], in [10], in [11], in assay [12], in assay [13] and in [18] was “inactive” throughout. Besides, the Potency entry in [14], in assay [15], in assay [20], in assay [16] and in assay [19] was “inactive” in each case. The outcome in assay [3] and in [4] was inactive.
With `COC(=O)c1ccccc1Cl`, the Potency result in assay [1], in assay [2], in assay [5], in assay [6], in [7] and in assay [8] was “inactive” in each case. Besides, the Potency entry in assay [9], in assay [10], in assay [11], in assay [12], in assay [13] and in assay [18] was “inactive” each time. Also, the Potency result in assay [14], in assay [15], in [16] and in assay [19] was “inactive” throughout. Besides, the result in [3] and in assay [4] was inactive.
